Inconclusive results are not listed. Active and inactive are the calls of the source. How the source made its calls, unless noted: active means hit-call score of the fitted dose curve at least 0.9, where 1 is the maximum; inactive means score below 0.9.
How the values were obtained:
[1] = Tanguay_ZF_120hpf_MO24: Oregon State University Tanguay Lab 24 Hour Post-fertilization zebrafish Assay for Mortality (AID 2284389)
Procedure, shortened: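 Dechorionated wild-type zebrafish embryos, 1 per well, statically exposed from 6 hpf at 28C, 0.64% DMSO final. Mortality scored as binary present/absent at 24 hpf by brightfield microscopy, relative to DMSO.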

[2] = Tanguay_ZF_120hpf_DP24: Oregon State University Tanguay Lab 24 Hour Post-fertilization zebrafish Assay for Delayed Development (AID 2284390)
Procedure, shortened: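 Dechorionated 5D wild-type zebrafish embryos exposed statically from 6 hpf, one per well, 0.64% DMSO final, 28 C, sealed and dark. Developmental progression scored at 24 hpf by brightfield as binary present/absent; dead embryos excluded.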

[3] = Tanguay_ZF_120hpf_CRAN: Oregon State University Tanguay Lab 120 Hour Post-fertilization zebrafish Assay for Craniofacial Malformation (AID 2284397)
Procedure, shortened: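 Dechorionated Tropical 5D wild-type zebrafish embryos, one per well, were statically exposed from 6 to 120 hpf at 28C in 0.64% DMSO, with 5uM trimethyltin chloride as positive control. Craniofacial malformation was scored present/absent by brightfield microscopy, relative to DMSO.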

[4] = Tanguay_ZF_120hpf_AXIS: Oregon State University Tanguay Lab 120 Hour Post-fertilization zebrafish Assay for Axial Malformation (AID 2284398)
Procedure: Tanguay_ZF_120hpf is a whole embryo, multiplexed endpoint assay using zebrafish larvae exposed for 120 hours post fertilization on a 96-well plate.Tanguay_ZF_120hpf_AXIS is one of one assay component(s) measured or calculated from the Tanguay_ZF_120hpf assay. It is designed to make measurements of zebrafish development as detected with brightfield microscopy of developing zebrafish embryos.Data from the assay component Tanguay_ZF_120hpf_AXIS was analyzed into 1 assay endpoints. This assay endpoint, Tanguay_ZF_120hpf_AXIS, was analyzed in the positive analysis fitting direction relative to DMSO as the negative control and baseline of activity. […]
Zebrafish husbandry: Tropical 5D wild-type adult zebrafish were housed in at an approximate density of 1000 per 100 gallon tank at the Sinnhuber Aquatic Research Laboratory, Oregon State University, Corvallis, OR. […] At 24 hpf, embryos were assessed for photomotor response using a custom photomotor response analysis tool (PRAT) and for developmental toxicity endpoints (MO24: mortality at 24 hpf, DP: developmental progression, SM: spontaneous movement, and NC: notochord distortion). At 120 hpf, locomotor activity was measured using Viewpoint Zebralab and assessed for 13 endpoints. […] If mortality occurred for an embryo (at either 24 or 120 hpf), the non-mortality endpoints were not measured.

[5] = Tanguay_ZF_120hpf_EDEM: Oregon State University Tanguay Lab 120 Hour Post-fertilization zebrafish Assay for Edema Malformation (AID 2284400)
Procedure, shortened: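 Dechorionated Tropical 5D wild-type embryos, one per well, statically exposed from 6 to 120 hpf at 28C in 0.64% DMSO. Edema scored present/absent by brightfield microscopy at 120 hpf; dead embryos not scored; fit versus DMSO.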

[6] = CCTE_Mundy_HCI_iCellGluta_NOG_NeuriteCount: CCTE's Neurite Outgrowth Assay in iCellGluta cells for Neurite Count, Mundy Lab (AID 2284342; active means hit-call score of the fitted dose curve at least 0.9, where 1 is the maximum;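 further: chemical exposure about 48 hours starting 2 hours after plating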)
[7] = Tanguay_ZF_120hpf_MORT: Oregon State University Tanguay Lab 120 Hour Post-fertilization zebrafish Assay for Mortality (AID 2284399)
Procedure, shortened: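 Dechorionated wild-type Tropical 5D zebrafish embryos, one per well from 6 hpf, static exposure to 120 hpf at 28C in sealed dark plates, 0.64% DMSO final. Mortality scored as binary by brightfield at 24 and 120 hpf.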

[8] = CCTE_Deisenroth_H295R-HTRF_384WELL_ESTRADIOL: CCTE's H295R-HTRF Assay Evaluation of Estradiol Concentration, Deisenroth Lab (AID 2284361); details: actives raise or lower the signal
Procedure: (§1) CCTE_Deisenroth_H295R-HTRF_384WELL assay is a cell-based, multiplex-readout assay that uses H295R, a human adrenocortical carcinoma cell line, with measurements taken at 48 hours after chemical dosing in a 384-well microplateCCTE_Deisenroth_H295R-HTRF_384WELL_ESTRADIOL is one of 3 assay components calculated in the CCTE_Deisenroth_H295R-HTRF_384WELL assay (2 hormones and 1 viability components). It is designed to make measurements of hormone induction, a form of inducible reporter, as detected with Homogenous Time Resolved Fluorescence immunoassay technology.This assay endpoint, CCTE_Deisenroth_H295R-HTRF_384WELL_ESTRADIOL, was analyzed with bidirectional fitting relative to DMSO as the negative control and baseline of activity. Using a type of inducible reporter, gain or loss-of-signal activity using Homogenous Time Resolved Fluorescence technology was used to understand synthesis of estradiol in the H295R cell line at 48hr of chemical exposure. […]
(§2) Standard operating procedures for the cell culture medium, maintenance, expansion, and cryopreservation of the NCI-H295R adrenocortical carcinoma adherent cell line were adopted directly from guideline specifications7,13. […] Fluorescent endpoint measurements are conducted with a microplate reader equipped with an HTRF-compatible filter set (ex: 320 (10) […]; em: 620 (10) and 665 (10) nM). […]

[9] = CCTE_Deisenroth_H295R-HTRF_384WELL_TESTOSTERONE: CCTE's H295R-HTRF Assay Evaluation of Testosterone Concentration, Deisenroth Lab (AID 2284373); details: actives raise or lower the signal
Procedure: as §1, with “microplateCCTE_Deisenroth_H295R-HTRF_384WELL_TESTOSTERONE” for “microplateCCTE_Deisenroth_H295R-HTRF_384WELL_ESTRADIOL”, “CCTE_Deisenroth_H295R-HTRF_384WELL_TESTOSTERONE,” for “CCTE_Deisenroth_H295R-HTRF_384WELL_ESTRADIOL,”, “testosterone” for “estradiol”
as §2

[10] = CCTE_Deisenroth_H295R-HTRF_384WELL_CTOX: Cytotoxicity Assessment in CCTE's H295R-HTRF Assay, Deisenroth Lab (AID 2284380; active means hit-call score of the fitted dose curve at least 0.9, where 1 is the maximum)
Procedure, shortened: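 H295R adrenocortical carcinoma cells plated 24 h, then exposed 48 h to nine-point series 0.001–100 uM final, triplicate, n=5. ATP measured by CellTiter-Glo 2.0 luminescence on same plates after medium collection; loss versus DMSO.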

Compound: O=C(O)C(F)(F)C(F)(F)C(F)(F)C(F)(F)C(F)(F)C(F)(F)C(F)(F)C(F)(F)C(F)(F)C(F)(F)F
- outcome [1]: inactive
- outcome [2]: inactive
- outcome [3]: inactive
- outcome [4]: inactive
- outcome [5]: inactive

Compound: COP(=O)(OC)O/C(=C\Cl)c1cc(Cl)c(Cl)cc1Cl
- AC50 [6]: 51500 nM (active)

Compound: O=C1C2(Cl)C3(Cl)C4(Cl)C(Cl)(Cl)C5(Cl)C3(Cl)C1(Cl)C5(Cl)C24Cl (stereo not given)
- AC50 [6]: 21600 nM (active)

Compound: O=C(O)C(F)(F)C(F)(F)C(F)(F)C(F)(F)C(F)(F)C(F)(F)F
- outcome [1]: inactive
- outcome [2]: inactive
- outcome [3]: inactive
- outcome [4]: inactive
- outcome [7]: inactive
- outcome [5]: inactive

Compound: Fc1ccc(C2(Cn3cncn3)OC2c2ccccc2Cl)cc1 (stereo not given)
- AC50 [8]: 1140 nM (active)
- AC50 [9]: 1230 nM (active)
- outcome [10]: inactive

Compound: CCC1(c2ccc(N)cc2)CCC(=O)NC1=O (stereo not given)
- outcome [8]: inactive
- outcome [9]: inactive
- outcome [10]: inactive

Compound: C=C(C)C(=O)[O][Sn]([CH2]CCC)([CH2]CCC)[CH2]CCC
- AC50 [6]: 188 nM (active)
